Data as given in PubChem BioAssay (NCATS).
Results filed as inconclusive are left out. The source made the active and inactive calls. Calls come from the whole dose curve; as a rule, active = well fitted curve in the direction sought with a large enough effect; inconclusive = small, poorly fitted or top-dose-only effect, or another doubt; inactive = no such curve, though single readings can be large; an effect the other way counts as inactive or inconclusive.

Each compound was assayed against Rap guanine nucleotide exchange factor 4 (Homo sapiens) (UniProt Q8WZA2) (assay: Confirmatory qHTS for agonist of cAMP-regulated guanine nucleotide exchange factor 4 (EPAC2) (AID 1645884;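 note: nucleotide exchange releases bodipy-GDP from Rap1 and this lowers its fluorescence; nearly all actives have a fitted effect of over 65% in size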)). Details: EPAC2 GEF activity, Rap1B-BODIPY-GDP fluorescence; series mostly up to 154 µM; activation: at the top concentration.
% is set by controls: 0 for no effect and ±100 for the full control effect.

Chain of Rap guanine nucleotide exchange factor 4 (Homo sapiens) (Q8WZA2 whole entry, looked up): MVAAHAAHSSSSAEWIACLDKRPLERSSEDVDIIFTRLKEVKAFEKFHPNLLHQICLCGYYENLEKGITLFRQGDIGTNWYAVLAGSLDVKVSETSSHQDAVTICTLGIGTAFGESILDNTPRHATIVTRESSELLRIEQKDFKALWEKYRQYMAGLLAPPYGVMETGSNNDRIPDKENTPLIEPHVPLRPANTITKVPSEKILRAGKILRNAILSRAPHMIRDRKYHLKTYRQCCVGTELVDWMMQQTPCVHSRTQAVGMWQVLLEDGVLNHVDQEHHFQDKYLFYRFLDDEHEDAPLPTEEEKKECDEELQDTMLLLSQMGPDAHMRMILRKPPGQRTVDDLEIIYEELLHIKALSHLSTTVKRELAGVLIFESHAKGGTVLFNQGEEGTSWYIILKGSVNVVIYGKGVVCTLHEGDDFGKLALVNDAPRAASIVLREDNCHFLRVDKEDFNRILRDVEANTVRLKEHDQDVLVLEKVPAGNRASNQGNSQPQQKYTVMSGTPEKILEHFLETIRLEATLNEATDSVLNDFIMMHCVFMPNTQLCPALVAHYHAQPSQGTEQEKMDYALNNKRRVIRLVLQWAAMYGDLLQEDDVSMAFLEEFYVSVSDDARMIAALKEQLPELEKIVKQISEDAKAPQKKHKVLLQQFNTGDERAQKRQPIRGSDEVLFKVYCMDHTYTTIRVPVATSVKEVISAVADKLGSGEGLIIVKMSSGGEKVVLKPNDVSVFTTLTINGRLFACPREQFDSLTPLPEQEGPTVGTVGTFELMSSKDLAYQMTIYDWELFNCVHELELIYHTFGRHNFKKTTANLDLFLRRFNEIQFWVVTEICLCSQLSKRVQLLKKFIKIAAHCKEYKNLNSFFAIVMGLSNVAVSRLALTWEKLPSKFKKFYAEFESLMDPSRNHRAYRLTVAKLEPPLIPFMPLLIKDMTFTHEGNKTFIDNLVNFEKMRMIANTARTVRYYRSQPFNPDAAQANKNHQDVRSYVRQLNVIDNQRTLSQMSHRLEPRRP

| Structure (SMILES) | activation |
| --- | --- |
| COc1ccc(SC[C@H](C)CN2CC[C@H](C)CCC2=O)cc1 | 15.1% (inactive) |
| Cc1ncc(CO)c(/C=N/NC(=O)c2cc(Br)ccc2O)c1O | 0% [at 17.1 µM, percent relative to cAMP agonist control] (inactive) |
| O=C(Nc1ccc(Cl)cc1)N[C@@H]1CC[C@H](CCNS(=O)(=O)c2ccccc2F)O[C@@H]1CO | 5% (inactive) |
| COc1ccccc1CNC(=O)CSc1ccc(-c2cccs2)nn1 | 0% (inactive) |
| Cc1ccc(S(=O)(=O)N2[C@@H](c3ccc(C(C)(C)C)cc3)C(C(=O)O)=CC[C@H]2c2ccc(C(C)C)cc2)cc1 | -19.2% (inactive) |
| N#Cc1cc(NC(=O)c2ccc(Cl)cc2)ccc1Sc1ccccc1 | 11% (inactive) |
| COc1ccc(NC(=O)Cn2c(SCc3cc(C)ccc3C)nc3ccncc32)c(OC)c1OC | -3.73% [at 83.8 µM, percent relative to cAMP agonist control] (inactive) |
| CCOC(=O)C1CCCN(c2cc(=O)n(C3CCCCC3)c(=O)[nH]2)C1 (stereo not drawn) | 2.95% (inactive) |
| CC(C(=O)Nc1ccccc1C(F)(F)F)n1nc(-c2ccccc2)c2c(c1=O)CCCC2 (stereo not drawn) | -35.1% [at 83.8 µM, percent relative to cAMP agonist control] (inactive) |
| COc1cccc(-c2nc3cc(SC)ccc3cc2CN(C(=O)c2sccc2C)C2CC2)c1 | 2.97% (inactive) |
| COc1ccccc1N1CCN(c2ccc3c(c2)S(=O)(=O)c2cccc(C(=O)NCC4CC4)c2C3=O)CC1 | -1.02% (inactive) |
| CCOC(=O)N1CCC(N2CCOc3ccc(CN4CCC(O)(c5cccnc5)CC4)cc3C2)CC1 | 0.166% (inactive) |
| CCOc1ccc(-n2c(=O)[nH]cc(C(=O)Nc3ccc(OC)c(OC)c3)c2=O)cc1 | 3.81% (inactive) |
| CCC1CCCCN1CCCNC(=O)CCC(=O)N1CC(C)Oc2ccccc21 (stereo not drawn) | 2.13% (inactive) |
| Nc1ccn(C2C=CC(CO)O2)c(=O)n1 (stereo not drawn) | 0% (inactive) |
| O=S(=O)(NCc1ccco1)c1ccc(Cl)cc1Cl | 3.78% [at 17.1 µM, percent relative to cAMP agonist control] (inactive) |
| COc1ccc(-c2[nH]c(-c3ccc(SC)cc3)nc2SCC(=O)Nc2nccs2)cc1 | -29% (inactive) |
| COc1cccc(OC)c1NC(=O)c1ccc(-c2cc(Cl)ccc2Cl)o1 | 14.7% (inactive) |
| COCCCn1c(-c2ccccc2)nc2ccccc2c1=O | -0.524% (inactive) |
| CCc1ccccc1NC(=O)c1oc(=O)c2ccccc2c1-c1ccccc1 | 8.7% [at 83.8 µM, percent relative to cAMP agonist control] (inactive) |

| Structure (SMILES) | activation |
| --- | --- |
| COc1ccc(N2CCN(C3CCCCC3NS(=O)(=O)c3ccccc3)CC2)cc1 (stereo not drawn) | 1.14% (inactive) |
| O=C(Nc1ccccc1N1CCOCC1)c1cccc2c(Br)cccc12 | 13.8% (inactive) |
| COc1cc(Nc2cc(C)nc3ncnn23)cc(OC)c1 | -0.165% (inactive) |
| COc1ccc(-c2nc3cc(C)ccc3cc2CN(C(=O)c2cccs2)C2CC2)cc1OC | 8.75% (inactive) |
| NNc1nc2c(Cl)c(Cl)ccc2s1 | 7.89% [at 17.1 µM, percent relative to cAMP agonist control] (inactive) |
| O=C(O)c1cc(-c2ccc(-c3c(-c4ccc5c(c4)OCO5)noc3-c3ccsc3)cc2)nc2ccccc12 | 4.2% (inactive) |
| CCCc1cc(C(=O)Nc2ccccc2SC)no1 | 4.79% (inactive) |
| Cc1ccc(S(=O)(=O)N2[C@@H](CO)CO[C@H]2CC(=O)c2ccc(F)cc2)cc1 | 27.8% (inactive) |
| CN(C)c1ccc(/C=C/c2ccnc3ccc(F)cc23)cc1 | -2.15% (inactive) |
| CCc1ccccc1NC(=O)CCC(=O)N1CCN(C(C)=O)CC1 | 0% (inactive) |
| Fc1ccccc1N1CCN(c2ncnc3onc(-c4ccc(Cl)cc4)c23)CC1 | -12.8% [at 83.8 µM, percent relative to cAMP agonist control] (inactive) |
| COCCN(CCOC)Cc1cc(=O)oc2cc(C)c(C)cc12 | 2.1% [at 17.1 µM, percent relative to cAMP agonist control] (inactive) |
| CC1(c2ccccc2)CC(C)(C)N2C(=O)Cc3cccc1c32 (stereo not drawn) | 26.2% (inactive) |
| COc1cccc(-c2nc3cc(SC)ccc3cc2CN(C(=O)c2csc(C)n2)C2CC2)c1 | 3.32% (inactive) |
| CCC(C(=O)Nc1cc(OC)ccc1OC)n1nc(-c2ccccc2)c2c(c1=O)CCCC2 (stereo not drawn) | 4.69% [at 83.8 µM, percent relative to cAMP agonist control] (inactive) |
| COc1ccc(CCn2c(=N)c(S(=O)(=O)c3ccc(C)cc3)cc3c(=O)n4ccccc4nc32)cc1 | -30.1% [at 17.1 µM, percent relative to cAMP agonist control] (inactive) |
| CC(C)N(C(=O)Nc1ccc2nsnc2c1)C(C)C | 2.55% [at 17.1 µM, percent relative to cAMP agonist control] (inactive) |
| Cc1cc(NC(=O)CSc2nc(-c3ccccc3)nc3c2c(=O)n(C)c(=O)n3C)no1 | 0% [at 17.1 µM, percent relative to cAMP agonist control] (inactive) |
| Cc1ccc(S(=O)(=O)NC(=O)Cn2nnc(-c3ccccc3)c2COc2ccc3ccccc3c2)cc1 | -42.5% (inactive) |

What follows are compounds tested against Rap guanine nucleotide exchange factor 4 (Homo sapiens) (UniProt Q8WZA2) (assay: Confirmatory qHTS for antagonist of cAMP-regulated guanine nucleotide exchange factor 4 (EPAC2) (AID 1645885; note: nearly all actives have a fitted effect of over 25% in size; note: potency is the fitted concentration of half-maximal effect)). Details: EPAC2 Rap1B-BODIPY-GDP exchange fluorescence, biochemical; series mostly up to 12.7 µM; activity change, negative = inhibition: at the top concentration.

| Structure (SMILES) | activity change, negative = inhibition | outcome | Potency |
| --- | --- | --- | --- |
| COc1ccc(SC[C@H](C)CN2CC[C@H](C)CCC2=O)cc1 | -35.8% [at 114 µM] (inactive) | – | – |
| Cc1ncc(CO)c(/C=N/NC(=O)c2cc(Br)ccc2O)c1O | 28.2% (inactive) | – | – |
| O=C(Nc1ccc(Cl)cc1)N[C@@H]1CC[C@H](CCNS(=O)(=O)c2ccccc2F)O[C@@H]1CO | -18.5% [at 114 µM] (inactive) | – | – |
| COc1ccccc1CNC(=O)CSc1ccc(-c2cccs2)nn1 | -20.8% [at 114 µM] (inactive) | – | – |
| Cc1ccc(S(=O)(=O)N2[C@@H](c3ccc(C(C)(C)C)cc3)C(C(=O)O)=CC[C@H]2c2ccc(C(C)C)cc2)cc1 | 223% [at 114 µM] (inactive) | – | – |
| N#Cc1cc(NC(=O)c2ccc(Cl)cc2)ccc1Sc1ccccc1 | -14.8% [at 114 µM] (inactive) | – | – |
| COc1ccc(NC(=O)Cn2c(SCc3cc(C)ccc3C)nc3ccncc32)c(OC)c1OC | – | inactive [at 12.7 µM] | – |
| CCOC(=O)C1CCCN(c2cc(=O)n(C3CCCCC3)c(=O)[nH]2)C1 (stereo not drawn) | -8.73% [at 114 µM] (inactive) | – | – |
| CC(C(=O)Nc1ccccc1C(F)(F)F)n1nc(-c2ccccc2)c2c(c1=O)CCCC2 (stereo not drawn) | 4.86% (inactive) | – | – |
| COc1cccc(-c2nc3cc(SC)ccc3cc2CN(C(=O)c2sccc2C)C2CC2)c1 | – | – | 31.2 µM (active) |
| COc1ccccc1N1CCN(c2ccc3c(c2)S(=O)(=O)c2cccc(C(=O)NCC4CC4)c2C3=O)CC1 | -18.4% [at 114 µM] (inactive) | – | – |
| CCOC(=O)N1CCC(N2CCOc3ccc(CN4CCC(O)(c5cccnc5)CC4)cc3C2)CC1 | -7.47% [at 114 µM] (inactive) | – | – |
| CCOc1ccc(-n2c(=O)[nH]cc(C(=O)Nc3ccc(OC)c(OC)c3)c2=O)cc1 | 2.21% [at 114 µM] (inactive) | – | – |
| CCC1CCCCN1CCCNC(=O)CCC(=O)N1CC(C)Oc2ccccc21 (stereo not drawn) | 27.8% [at 114 µM] (inactive) | – | – |
| Nc1ccn(C2C=CC(CO)O2)c(=O)n1 (stereo not drawn) | -13.2% [at 114 µM] (inactive) | – | – |
| O=S(=O)(NCc1ccco1)c1ccc(Cl)cc1Cl | -9.25% (inactive) | – | – |
| COc1ccc(-c2[nH]c(-c3ccc(SC)cc3)nc2SCC(=O)Nc2nccs2)cc1 | 266% [at 114 µM] (inactive) | – | – |
| COc1cccc(OC)c1NC(=O)c1ccc(-c2cc(Cl)ccc2Cl)o1 | 24.8% [at 114 µM] (inactive) | – | – |
| COCCCn1c(-c2ccccc2)nc2ccccc2c1=O | -4.19% [at 114 µM] (inactive) | – | – |
| CCc1ccccc1NC(=O)c1oc(=O)c2ccccc2c1-c1ccccc1 | 14.4% (inactive) | – | – |

| Structure (SMILES) | activity change, negative = inhibition | outcome | Potency |
| --- | --- | --- | --- |
| COc1ccc(N2CCN(C3CCCCC3NS(=O)(=O)c3ccccc3)CC2)cc1 (stereo not drawn) | – | – | 16.9 µM (active) |
| O=C(Nc1ccccc1N1CCOCC1)c1cccc2c(Br)cccc12 | 11.7% [at 114 µM] (inactive) | – | – |
| COc1cc(Nc2cc(C)nc3ncnn23)cc(OC)c1 | – | inactive | – |
| COc1ccc(-c2nc3cc(C)ccc3cc2CN(C(=O)c2cccs2)C2CC2)cc1OC | – | – | 49.4 µM (active) |
| NNc1nc2c(Cl)c(Cl)ccc2s1 | 4.94% (inactive) | – | – |
| O=C(O)c1cc(-c2ccc(-c3c(-c4ccc5c(c4)OCO5)noc3-c3ccsc3)cc2)nc2ccccc12 | – | – | 37.9 µM (active) |
| CCCc1cc(C(=O)Nc2ccccc2SC)no1 | 52.6% [at 114 µM] (inactive) | – | – |
| Cc1ccc(S(=O)(=O)N2[C@@H](CO)CO[C@H]2CC(=O)c2ccc(F)cc2)cc1 | -11.5% [at 114 µM] (inactive) | – | – |
| CN(C)c1ccc(/C=C/c2ccnc3ccc(F)cc23)cc1 | -7.99% [at 114 µM] (inactive) | – | – |
| CCc1ccccc1NC(=O)CCC(=O)N1CCN(C(C)=O)CC1 | -6.3% [at 114 µM] (inactive) | – | – |
| Fc1ccccc1N1CCN(c2ncnc3onc(-c4ccc(Cl)cc4)c23)CC1 | 9.78% (inactive) | – | – |
| COCCN(CCOC)Cc1cc(=O)oc2cc(C)c(C)cc12 | -11.9% (inactive) | – | – |
| CC1(c2ccccc2)CC(C)(C)N2C(=O)Cc3cccc1c32 (stereo not drawn) | – | – | 33.8 µM (active) |
| COc1cccc(-c2nc3cc(SC)ccc3cc2CN(C(=O)c2csc(C)n2)C2CC2)c1 | – | – | 11.1 µM (active) |
| CCC(C(=O)Nc1cc(OC)ccc1OC)n1nc(-c2ccccc2)c2c(c1=O)CCCC2 (stereo not drawn) | 22.5% (inactive) | – | – |
| COc1ccc(CCn2c(=N)c(S(=O)(=O)c3ccc(C)cc3)cc3c(=O)n4ccccc4nc32)cc1 | -26.5% (inactive) | – | – |
| CC(C)N(C(=O)Nc1ccc2nsnc2c1)C(C)C | -13.2% (inactive) | – | – |
| Cc1cc(NC(=O)CSc2nc(-c3ccccc3)nc3c2c(=O)n(C)c(=O)n3C)no1 | -7.21% (inactive) | – | – |
| Cc1ccc(S(=O)(=O)NC(=O)Cn2nnc(-c3ccccc3)c2COc2ccc3ccccc3c2)cc1 | 147% [at 114 µM] (inactive) | – | – |
